Laboratory results from the supplement of paper PMC4954754.
± gives the uncertainty stated by the source.

tested on: HEK293T-Rex ERSE-FLuc; assay: ERSE-FLuc reporter activation, triplicate confirmation, relative to 500 nM thapsigargin (% of thapsigargin); higher = stronger ATF6/ERSE reporter activation; details: 6.8 µM; 18 h; screen: confirmation
Procedure: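 HEK293T-Rex cells stably expressing the ERSE-firefly luciferase (BiP promoter, ATF6-preferring) or XBP1-splicing Renilla luciferase (IRE1/XBP1s) reporter, 1536-well plates, compound at 6.8 µM for 18 hr at 37 °C; luminescence read […] and expressed as % activation = 100*(compound - median DMSO)/(median 500 nM thapsigargin - median DMSO). Primary screen was single-pass; confirmation screen in triplicate (mean ± SD).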

Row | SMILES | ERSE-FLuc reporter activation
1 | Cc1ccc(O)c(NC(=O)c2cc(-c3ccc(F)cc3)on2)c1 | 31.9 ± 8.4
2 | NC(=O)c1c(NC(=O)/C=C/c2ccccc2)sc2c1CCCCC2 | 28.9 ± 2.4
3 | Nc1ccc2sc(-c3cc(Cl)c(N)c(Cl)c3)nc2c1 | 30.8 ± 2.4
4 | OCCNc1nc(Nc2ccc(Br)cc2)nc2ccccc12 | 54.2 ± 16
5 | O=C(NCCc1ccc(O)cc1)c1ccc2nc(-c3csc4ccccc34)sc2c1 | 103 ± 23
6 | O=C(N/N=C/c1cccc(Cl)c1Cl)c1ccccc1O | 25.3 ± 1.4
7 | CCn1c(/C(C#N)=C/c2ccc(OC)cc2)nc2ccccc21 | 27.2 ± 7.1
8 | Cc1ccc2nc(/C(C#N)=C\c3cc(Cl)cc4c3OCOC4)[nH]c2c1 | 51.3 ± 9.8
9 | COc1ccc(Nc2nccn3c(-c4ccsc4)cnc23)cn1 | 38.1 ± 6.9
10 | COc1ccccc1-c1cc(C(=O)Nc2cc(C)ccc2O)no1 | 29.1 ± 4
11 | Nc1ccc2nc(/C=C/c3ccco3)[nH]c2c1 | 40.9 ± 9.5
12 | O=C(N/N=C\C(Cl)=C\c1ccccc1)c1n[nH]c2c1CCCC2 | 33.3 ± 7.3
13 | Cc1ccc(/C=N/NC(=O)c2cccc(Cl)c2)cc1 | 31.9 ± 1.9
14 | Cc1ccc(Nc2nc(N)c3ccccc3n2)cc1Cl | 34.8 ± 5.8
15 | Cc1ccc(O)c(NC(=O)c2cc(-c3ccco3)on2)c1 | 74.4 ± 8.9
16 | Cc1ccc(O)c(NC(=S)NC(=O)/C=C/c2ccco2)c1 | 27 ± 5.2
17 | CCCCNC(=O)c1cc(-c2cccs2)on1 | 65.1 ± 6.3
18 | O=C(COC(=O)c1cc(O)c(O)c(O)c1)Nc1ccc(Br)cc1F | 57.9 ± 11
19 | COc1cccc(/C=N/NC(=O)c2ccc(NC(=O)c3ccc(C)cc3)cc2)c1O | 36.4 ± 11
20 | Oc1ccc(-c2csc3nc(-c4ccccc4)nn23)c(O)c1 | 33.9 ± 2.6

Row | SMILES | ERSE-FLuc reporter activation
21 | Cc1ccc(O)c(NC(=O)c2cc(-c3cccs3)on2)c1 | 106 ± 4
22 | CN(C)c1ccc(C(=NO)c2ccc(N(C)C)cc2)cc1 | 28 ± 6.5
23 | Nc1c(C(=O)Nc2ccccc2)sc2nc3c(cc12)CCCCC3 | 35.6 ± 5.3
24 | N#CC1=C(N)Oc2c(ccc3ccccc23)C1c1ccsc1 (stereo not given) | 25.8 ± 2.7
25 | Cc1ccc(O)c(N=CC2=C(O)c3ccccc3C2=O)c1 | 78.8 ± 6.2
26 | CCN(CC)c1ccc2cc(-c3nc4ccccc4n3C)c(=O)oc2c1 | 34.2 ± 4.2
27 | O=c1[nH]c(/C=C2\C=Nc3ccccc32)c(O)n1-c1ccc(Cl)cc1 | 41.4 ± 5.5
28 | Cn1c(-c2cccc(Cl)c2)cnc1NC(=O)c1ccccc1 | 25.6 ± 3.7
29 | COc1cccc(-c2nc3ccc(N)cc3[nH]2)c1 | 32.8 ± 4.8
30 | CCOc1cccc(/C=C2\NC(=S)N(C)C2=O)c1O | 26.2 ± 29
31 | COc1ccc(C2C=C3Oc4ccccc4N=C3NN2)cc1 (stereo not given) | 29 ± 3.5
32 | O=C(NCCc1ccccc1)c1cc(-c2cccs2)on1 | 34.5 ± 3.6
33 | NN1C(=O)/C(=C/c2ccc(O)c(O)c2)SC1=S | 38.3 ± 1
34 | CN(C)c1ccc(C2C(C#N)=C(N)Oc3c2sc2ccccc32)cc1[N+](=O)[O-] (stereo not given) | 26 ± 0.29
35 | COc1ccc(/C=N/NC(=O)c2cccc(F)c2)cc1Br | 35.4 ± 1.5
36 | O=[N+]([O-])c1ccccc1NC(=S)N/N=C/c1ccc(O)c(O)c1 | 33.2 ± 4.3
37 | COc1cccc(C(=O)Nc2nc3ccc(C)cc3s2)c1 | 32.2 ± 7.2
38 | Oc1ccc(-c2csc(-c3cccnc3)n2)cc1O | 29.3 ± 1.4
39 | COc1cccc(/C=N/NC(=O)c2n[nH]c3c2CCCC3)c1 | 31.5 ± 1.1
40 | Cc1ccc(-c2csc(Nc3ccc(O)cc3)n2)cc1 | 26.7 ± 7.1
